Measurements as given in PubChem BioAssay AID1159580 (chemical genetic matrix, 2015).
In all, about 5,500 compounds went through this assay and about 2,000 (36%) were called active. About 18% were inconclusive and are not listed. Rule as the data show it: active = normalized growth mostly below about 0.91 (no sharp cut-off); inconclusive = no clear call, values can overlap the other calls; inactive = mostly above about 0.92. The list shows a part of the results.

Assay: chemical genetic growth profiling, strain panel (AID 1159580);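 also: tested at 20 µM; growth read once vehicle control cultures reached saturation at 30 °C; 1 = growth at the plate median or of vehicle wells; lower values mean less growth of the strain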
Conditions: S. cerevisiae deletion strains, growth OD
[1] = locus YAL013W, strain DEP1, stronger effect = lower value
[2] = locus YAL040C, strain CLN3, stronger effect = lower value
[3] = locus YCL061C, strain MRC1 (second series), stronger effect = lower value
[4] = locus YDR363W, strain ESC2, stronger effect = lower value
[5] = locus YER002W, strain NOP16, stronger effect = lower value
[6] = locus YNL175C, strain NOP13, stronger effect = lower value
[7] = locus YNL197C, strain WHI3, stronger effect = lower value
[8] = locus YNL224C, strain SQS1, stronger effect = lower value
[9] = locus YOR083W, strain WHI5 (second series), stronger effect = lower value
[10] = locus YPL055C, strain LGE1, stronger effect = lower value
[11] = locus YPL241C, strain CIN2, stronger effect = lower value

Measured: normalized growth

NC(=O)C(=O)O
inactive: [1] 1.01 | [2] 1 | [3] 1 | locus YDR150W, strain NUM1, stronger effect = lower value 1 | [4] 1.02 | [5] 0.999 | locus YGR078C, strain PAC10, stronger effect = lower value 0.994 | locus YMR307W, strain GAS1, stronger effect = lower value 1 | [6] 1.01 | [7] 1 | [8] 1.01 | [9] 1.02 | [10] 1.01 | [11] 0.997

OCC1O[C@H](O)C(Cl)C(O)C1O (stereo partly drawn)
inactive: [1] 1.01 | [2] 1.01 | [3] 1.01 | [4] 0.977 | [5] 1 | locus YGR229C, strain SMI1, stronger effect = lower value 0.994 | locus YJR075W, strain HOC1, stronger effect = lower value 0.984 | locus YNL128W, strain TEP1, stronger effect = lower value 1.01 | [6] 1.02 | [7] 0.986 | [8] 1 | [9] 1.02 | [10] 0.979 | [11] 1.01
